Source: PubChem
MEKK2wt PB1 HTS: modulators of MEK5 binding to wildtype MEKK2, primary screen, biochemical, multiplex bead flow cytometry, Alexa488-MEK5 | AID 1531, 2009 | Alexa488-MEK5 binding to MEKK2 WT; actives lie on both sides | binding response (% of control), % at 10 µM | Mitogen-activated protein kinase kinase kinase 2 (Homo sapiens), Q9Y2U5 | 1.1% of 290,000 active; in the data active = binding response below about 67% or above about 130%
Beta2AR agonist: beta2AR agonists driving receptor internalization, primary screen, cell-based, FAP fluorogen, flow cytometry; Beta-2 adrenergic receptor (Homo sapiens), P07550; Am2.2-beta2AR cells; response, % (concentration not given with the values); 0.43% of 340,000 active; AID 504454, 2011;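 active = response above a set limit, near 3 SD of response in nonfluorescent compounds, cut at about 42% in these data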
MEKK2 mut-MEK5: MEK5 binding signal on mutant MEKK2 PB1, primary screen, biochemical, multiplex bead flow cytometry, Alexa488-MEK5; Alexa488-MEK5 binding to MEKK2 mutant; percent response, % at 10 µM; 0.35% of 290,000 active; AID 1530, 2009; in the data active = percent response above about 24%, passing the limit was not always enough
GRK2 aptamer HTS: compounds blocking aptamer binding on GRK2 – biochemical, human GRK2, bead flow cytometry, HTS, primary screen; AID 488847, 2010; Beta-adrenergic receptor kinase 1 (Homo sapiens), P25098; 0.59% of 330,000 active; FAM-aptamer displacement from GRK2; inhibition of aptamer binding, % at 10 µM;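 active = inhibition of aptamer binding above 40%, roughly 3 SD of noise, on plates passing a quality check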;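 note: median bead fluorescence of bound FAM aptamer so fluorescent compounds give negative values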
Target sequence (P25098 whole entry, looked up): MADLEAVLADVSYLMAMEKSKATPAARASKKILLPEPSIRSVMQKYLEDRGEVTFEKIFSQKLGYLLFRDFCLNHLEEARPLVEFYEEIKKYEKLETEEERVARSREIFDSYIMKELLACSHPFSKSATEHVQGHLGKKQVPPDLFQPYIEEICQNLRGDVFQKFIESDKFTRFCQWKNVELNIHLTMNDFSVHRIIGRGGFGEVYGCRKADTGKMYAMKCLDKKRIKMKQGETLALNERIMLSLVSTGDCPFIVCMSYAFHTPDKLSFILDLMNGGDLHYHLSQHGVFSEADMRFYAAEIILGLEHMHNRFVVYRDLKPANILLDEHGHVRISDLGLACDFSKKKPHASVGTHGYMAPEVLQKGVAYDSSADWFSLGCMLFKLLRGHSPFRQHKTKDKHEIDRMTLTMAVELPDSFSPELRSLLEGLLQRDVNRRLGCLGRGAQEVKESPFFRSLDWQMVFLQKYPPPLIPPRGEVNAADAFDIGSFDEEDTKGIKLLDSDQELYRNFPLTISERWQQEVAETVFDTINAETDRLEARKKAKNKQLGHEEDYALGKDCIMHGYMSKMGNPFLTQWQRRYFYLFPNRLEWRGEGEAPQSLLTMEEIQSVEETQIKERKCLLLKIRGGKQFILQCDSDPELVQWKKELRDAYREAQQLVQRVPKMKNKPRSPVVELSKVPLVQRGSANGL
MEKK3 PB1 HTS: modulators of MEKK3-MEK5 PB1 binding, primary screen, biochemical, wildtype MEKK3, multiplex bead flow cytometry, Alexa488-MEK5. Mitogen-activated protein kinase kinase kinase 3 (Homo sapiens), Q99759. bead-based flow cytometry, Alexa488-MEK5 binding to MEKK3; actives lie on both sides; 0 = blocked by unlabeled MEK5, 100 = vehicle. binding response (% of control), % at 10 µM. 1.4% of 290,000 active;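 active = binding response more than 3 SD above or below the average of its plate-row segment, actives on both sides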;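 note: Alexa488 bead fluorescence after subtracting the streptavidin-only scavenger bead signal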
GRK2 inh confirm: GRK2 aptamer-displacing inhibitors, retest, confirmation, biochemical, cherry pick 1, bead flow cytometry. shares compounds with GRK2 aptamer HTS. bead-bound GRK2, FAM-aptamer displacement. aptamer displacement, % at 10 µM. 4% of 2,000 active;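 active = aptamer displacement above 40%, near three times the noise of non-fluorescent compounds, on plates passing quality checks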;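 note: negative values mostly reflect intrinsic compound fluorescence rather than true enhancement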
Aptamer quench 1: counter-screen for GRK2 aptamer inhibitors: fluorescent aptamer quenchers. shares compounds with GRK2 aptamer HTS. Fluorescent RNA aptamer beads, quenching, flow cytometry; active compounds read high. fluorescence change (kMESF span), kMESF (concentration not given with the values). 110 tested, under 10 active;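 active = compounds whose bead fluorescence drops by more than 37 kMESF across the dose range, marking them as dye quenchers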
FAM quench CP1: quenches fluorescent RNA aptamer, GRK2 hit artifact | Carboxyfluorescein RNA aptamer on beads, flow cytometry quenching; active compounds read low | shares compounds with GRK2 aptamer HTS | fluorescence response (% of DMSO), % at 10 µM | 2,000 tested, under 10 active | AID 504580;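 active = compounds that quench the bead-bound fluorescent RNA probe, cutting fluorescence to under half of the solvent control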;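 note: counterscreen run without GRK2 so only probe quenching by compound is measured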
GRK2 confirm 2: GRK2 aptamer-displacing inhibitors, hit retest, confirmation, biochemical, cherry pick 2, bead flow cytometry | shares compounds with GRK2 aptamer HTS | bead-bound GRK2, FAM-aptamer displacement | inhibition of aptamer binding, % at 10 µM | 360 tested, under 10 active | AID 504782, 2011;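 active = inhibition of aptamer binding above 40%, about triple the noise seen with nonglowing compounds, on plates passing quality control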;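 note: negative values mostly come from compounds that fluoresce themselves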
FAM quench SP: quenches fluorescent RNA aptamer, GRK2 hit artifact; shares compounds with GRK2 aptamer HTS; carboxyfluorescein RNA aptamer beads, flow cytometry quenching; active compounds read low; fluorescence response vs DMSO, % at 10 µM; 360 tested, under 10 active;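 active = response vs DMSO under 50%, meaning signal dropped by over half, treated as fluorescence quencher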;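 note: labelled aptamer on streptavidin beads without GRK2 as a quench counter-screen; 100% = bead fluorescence of DMSO wells and lower means quenching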
Starred values were filed as active, the others as inactive; / = no result shown. Most compounds without a hit are left out; they make up all but 2.9% or so of the library.

SMILES	MEKK2wt PB1 HTS	Beta2AR agonist	MEKK2 mut-MEK5	GRK2 aptamer HTS	MEKK3 PB1 HTS	GRK2 inh confirm	FAM quench CP1	others
CC(=O)N(CCc1ccccc1C)Cc1cc2ccc(C)cc2[nH]c1=O	108	11	4	61*	105	-1	104
Cc1cc(C)cc(OC(=O)c2cccnc2)c1	107	2	7	1	103	/	/
COCCNC(=O)C1CCCN(S(=O)(=O)c2c(C)noc2/C=C/c2cccs2)C1 (configuration not stated)	98	-9	-1	1	101	/	/
Cc1cc(C)c(NC(=O)CNC(=O)CN(C)Cc2ccc(Br)s2)c(C)c1	/	7	/	0	/	/	/
O=C(Nc1ccccn1)c1cccc(S(=O)(=O)N2CCCCC2)c1	99	-1	0	0	99	/	/
N#CC1=C(S)N(c2ccccc2)C(c2ccco2)NC1=O (configuration not stated)	68	-7	-14	74*	69	1	101
CCOC(=O)c1cc(CC)sc1NC(=O)C1CC(=O)NN1Cc1ccccc1 (configuration not stated)	108	-4	13	0	101	/	/
Cc1ccccc1NC(=S)N1CCN(c2ccccc2Cl)CC1	113	8	8	2	107	/	/
C=CCn1c(=N)n(CC(=O)c2cccc([N+](=O)[O-])c2)c2ccccc21	106	-9	0	0	103	/	/
Cc1c(Cl)c([N+](=O)[O-])nn1CCCC(=O)N1CCN(c2ccccc2)CC1	99	3	1	6	97	/	/
COc1cc(N/C(N)=N/c2nc(C)cc(C)n2)c(OC)cc1Cl	94	3	-8	0	101	/	/
CCOC(=O)C1CCN(C(=O)Cc2ccc(C)cc2)CC1	107	-7	1	1	104	/	/
O=C(NCCN1CCN(c2cccc(Cl)c2)CC1)Nc1ccccc1	110	-10	3	0	108	/	/
O=C(COC(=O)[C@@H]1CC(O)CN1S(=O)(=O)c1ccc2c(c1)OCCO2)Nc1cc(F)ccc1F (some centres not stated)	/	-6	/	0	/	/	/
COc1ccc(CCNS(=O)(=O)c2ccc3c(c2)OCCO3)cc1OC	92	18	-2	0	90	/	/
CCCc1c(C(=O)N/N=C/c2ccncc2)nnn1-c1nonc1N	100	2	2	/	102	/	/
COc1ccc(-c2cn3c(C)c(C(=O)N4CCCc5ccccc54)sc3n2)cc1	95	14	-3	81*	100	0	97
Cc1nnc(NC(=O)c2ccc(Br)cc2)s1	106	5	2	1	104	/	/
Cc1cc(NC(=O)CCN2CCCCC2)ccc1Br	113	-7	3	0	105	/	/
O=C1NC(Cc2ccc(O)cc2)c2nc3ccccc3c(=O)n2-c2cc(Cl)ccc21 (configuration not stated)	/	/	/	0	/	/	/
CN(C(=O)COC(=O)c1ccc([N+](=O)[O-])cc1N)c1ccccc1	97	-7	-4	0	103	/	/
O=C(c1ccc(F)cc1)N1CCC(C(=O)N2CCN(S(=O)(=O)c3cccc(Cl)c3)CC2)CC1	/	-1	/	0	/	/	/
COc1cc(C(=O)NCCCN2CCCC2=O)cc(OC)c1OC	100	6	1	94*	100	1	100
CC1CCC(C(C)C)C(OC(=O)Cn2c(-c3ccccc3)[n+](C)c3ccccc32)C1 (configuration not stated)	103	6	-2	0	99	/	/
COc1ccc(-n2c(=O)c3ccccc3n(CC(=O)NC3CCCCC3)c2=O)cc1OC	82	-8	-6	0	102	/	/
SMILES	MEKK2wt PB1 HTS	Beta2AR agonist	MEKK2 mut-MEK5	GRK2 aptamer HTS	MEKK3 PB1 HTS	GRK2 inh confirm	FAM quench CP1	others
O=C(CSc1nnc(-c2ccccc2)n1C1CCCCC1)Nc1ccc(S(=O)(=O)Nc2ccccn2)cc1	98	3	2	1	97	/	/
Cc1nc2sccc2c(=O)n1N	99	-1	-1	5	102	/	/
COc1ccc([N+](=O)[O-])cc1N(CC(=O)NCCCOC(C)C)S(C)(=O)=O	100	3	-7	0	99	/	/
COc1ccc(C2C(C#N)=C(N)Oc3cccc(O)c32)cc1 (configuration not stated)	102	-8	0	1	102	/	/
CN(Cc1cnccn1)Cc1nc(Cc2cccc(F)c2)no1	109	-1	5	2	102	/	/
O=C1c2ccccc2C(=O)c2c(Nc3ccc(CCO)cc3)ccc(O)c21	93	18	-2	3	103	/	/
COc1ccc(OC)c(S(=O)(=O)N2CCN(c3c(C)cccc3C)CC2)c1	102	1	3	95*	101	-1	101
CCCc1nn(C)c(C(N)=O)c1[N+](=O)[O-]	82	3	-12	9	94	/	/
NC(=O)c1ccsc1NC(=O)COC(=O)c1ccc([N+](=O)[O-])o1	/	4	/	80*	/	-3	99
Cc1ccc(C(=O)Nc2cccc(C(=O)NCc3ccccc3)c2)cc1	95	1	-3	0	97	2	102
Cc1ccccc1NC(=O)CSc1nc2c(c(=O)n(C)c(=O)n2C)n1C	105	0	6	0	101	/	/
Cc1cccc2c(C(=O)n3cccn3)cc(-c3ccccc3Cl)nc12	99	-3	5	3	109	-1	98
Cc1cc(NC(=O)c2ccc(Cl)cc2)no1	98	-7	4	71*	100	0	95
